In ChEMBL document CHEMBL3433997, “St. Jude Leishmania screening dataset” (2016) one finds inhibition data, which are given here for 40 compounds.

The first test deals with Solute carrier family 2, facilitated glucose transporter member 1 (Homo sapiens) (UniProt P11166). Put plainly: ST_JUDE_LEISH: Cytotoxicity at 2uM final concentration against transgenic Leishmania Mexicana promastigotes LmGLUT1 that are glucose transport deficient and complemented with the human glucose transporter GLUT1. Activity is measured by DNA content using SYBR green in vitro. The class given is functional.
Solute carrier family 2, facilitated glucose transporter member 1 (Homo sapiens), sequence (P11166 whole entry): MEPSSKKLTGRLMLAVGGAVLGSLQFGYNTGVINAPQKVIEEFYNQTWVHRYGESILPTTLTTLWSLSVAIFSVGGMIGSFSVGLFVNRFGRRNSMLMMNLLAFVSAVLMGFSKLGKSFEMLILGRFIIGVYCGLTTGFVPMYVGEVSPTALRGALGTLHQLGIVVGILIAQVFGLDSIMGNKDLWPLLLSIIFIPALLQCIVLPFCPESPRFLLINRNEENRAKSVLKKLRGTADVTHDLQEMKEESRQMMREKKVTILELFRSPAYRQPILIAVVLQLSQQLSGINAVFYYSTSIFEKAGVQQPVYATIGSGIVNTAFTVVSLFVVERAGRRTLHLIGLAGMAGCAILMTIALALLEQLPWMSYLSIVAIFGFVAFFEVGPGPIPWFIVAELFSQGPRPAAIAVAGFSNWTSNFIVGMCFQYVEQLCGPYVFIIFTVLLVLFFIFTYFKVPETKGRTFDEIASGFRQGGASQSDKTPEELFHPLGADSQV
As a reminder, the inhibition is the relative decrease from the control value, in per cent. For `CC1(C)[C@H]2CC[C@@H](CNc3nc(NCCc4c[nH]cn4)nc(NCc4cc(F)ccc4F)n3)[C@@H]1C2`, the inhibition is 4.07%.
In the case of `CC(C)N1CCC(N(Cc2ccc(-c3ccc(C(F)(F)F)cc3)cc2)C(=O)Cn2c(CCc3cccc(F)c3F)cc(=O)c3ccccc32)CC1`, the inhibition came to 0.12%.
Regarding `CC(=O)Nc1ccc(CN2CCC(NC(=O)c3ccc(-c4cccc(Cl)c4)s3)CC2)cc1`, the inhibition stood at 2.01%.
Consider `COc1ccc(Oc2ccc(Nc3ccnc4ccc(C(F)(F)F)cc34)cc2)cc1OC`, for which the inhibition was 7.8%.
For `COCCCN=C(S)NN=C(C)c1ccccn1`, the inhibition was 0.61%.
On the same count and under the same terms, under `COc1ccc(CNC(=O)NC2CCN(c3ccnc(Nc4cc(OC)c(OC)c(OC)c4)n3)C2)cc1` (stereo not given) stands 1.55%; under `Cc1cc(-c2ccc3c(c2)CCN(CCCOc2ccc4c(c2)CCN4C(=O)/C=C/c2ccccc2Cl)CC3)no1`, 5.8%.
Take `CN(C)c1ccc(CN2CCC(NC(=O)c3ccc(-c4cccc(Cl)c4)s3)CC2)cc1`: the inhibition came out at 0.72%.
`O=C(Cn1c(=O)cnc2ccccc21)Nc1cccc(C(=O)Nc2cccc(C(F)(F)F)c2)c1`: the inhibition came out at 1.09%.
Consider `O=C(CCCC(=O)Nc1ccc(C2=NCCN2)cc1)Nc1ccc(C2=NCCN2)cc1`, for which the inhibition is 0.86%.
As for `COCCn1c(-c2nc(-c3ccc(F)cc3)cnc2N)nc2ccccc21`, the inhibition was 0.54%.
For `Cc1ccc2c(c1)NCC21CCN(C[C@@H](O)C2CCN(c3cc(C#N)ccn3)CC2)CC1C` (stereo not given in full), the inhibition was -1.68%.
On the same count and under the same terms, under `Cc1ccoc1C(=O)Nc1cccc(-c2cccc(-c3nc4cc(C(F)(F)F)ccc4[nH]3)c2)c1` stands 3.75%; under `O=C(Nc1ccc2c(c1)CCN2C1CCN(Cc2cccc(F)c2F)C1)c1ccco1` (stereo not given), 2.08%.
The same measure, in the same setting: the same measure for `Cc1ccccc1CCNC(=O)c1cnc(N2CCN(c3ccncc3)CC2)c(Cl)c1`: 79%; for `c1ccc(CN2CCCN(c3ccc4c(c3)CCN(Cc3ccc(-c5ncc[nH]5)cc3)CC4)CC2)cc1`: 2.8%; for `Cc1cc(N/N=C/c2cccc([N+](=O)[O-])c2)c2ccccc2n1`: 1.39%.
For `Cc1cc(OCCCN2CCC(NS(=O)(=O)c3cccc(Br)c3)C2)c2ccccc2n1` (stereo not given), the inhibition came out at 0.6%.
`Cc1noc(C)c1-c1cccc(CNCc2cccc(-c3cccc(-c4nc5ccccc5[nH]4)c3)c2)c1`: the inhibition stood at 0.14%.
On the same count and under the same terms, the same measure for `COc1ccc2c(c1)CCCC2NCCCCNC(=O)c1ccc(NC(=O)c2ccc(Cl)cc2)cc1` (stereo not given): 1.92%.
As to `CN(Cc1cccc(C#N)c1)C1CCN(c2cc(NC(=O)c3ccc(F)cc3)ccn2)CC1`, the inhibition was determined as 3.29%.
On the same count and under the same terms, under `CC(=O)c1cccc2[nH]c(C(=O)NC3CCC(CCN4CCc5ccc(C#N)cc5C4)CC3)cc12` (stereo not given) stands 4.5%; under `Cc1noc(C)c1-c1ccc2c(Nc3ccc(Cl)cc3)c(C(N)=O)cnc2c1`, 24.3%; under `COc1ccc2nccc(N(C)CC3(O)CCN(CC(O)c4ccc5c(c4)NC(=O)CS5)CC3)c2n1` (stereo not given), -0.29%.
Take `FC(F)(F)c1cccc(Nc2nc(-c3ccccc3)nc3ncccc23)c1`: the inhibition came out at 3.41%.
On to `CCN(CC)Cc1cccc(-c2cc3c(-c4ccc(C(=O)O)c(C(C)C)c4)ccnc3[nH]2)c1OC`, for which the inhibition was determined as 12%.
On to `Fc1ccc(Nc2nnc(CNC3CCN(Cc4ccc(Cl)c(Cl)c4)CC3)[nH]2)cc1`, for which the inhibition is 2.85%.
Take `CCOc1ccc(C2CCN(CCN3CCC(NC(=O)c4ccc(-c5ccc(C(F)(F)F)cc5)cc4)CC3)CC2)c(OCC2CC2)c1`: the inhibition was found to be 3.99%.
For the compound `Cc1ccc(N2CCN(C(=O)c3cccc(-c4cncc5nc(-c6ccco6)n(C)c45)c3)CC2)nc1`, the inhibition came out at 6.13%.
Consider `CCOc1ccc(-n2nc3c(Cl)nnc(-c4ccccc4)c3c2-c2ccccc2)cc1`, for which the inhibition turned out to be 4.48%.
The same measure, in the same setting: under `CSCCCN1CCC(O)(c2ccc3oc(C(=O)Nc4ccc5sc(C)nc5c4)cc3c2)CC1` stands 23.3%; under `Cc1ccccc1OCC(O)CNC1CCC(NCC(O)COc2ccccc2C)CC1` (stereo not given), 10.2%.
Still for that read-out and setting: the same measure for `C/C=C/C=C/C1=NCCc2cc(OCCC)ccc21`: 71.8%; for `CC[C@H](C)CNC(=O)c1cccc(-c2cccc(CN3CCC(N4CCCC4)CC3)c2)n1`: -2.59%; for `CC1CN(Cc2ccc(-c3ccc(-c4nc5ccccc5[nH]4)cc3)cc2)CC(C)O1` (stereo not given): 6.34%.
With `CC1(C)NC(N)=NC(=N)N1OCCCOc1cc(Cl)cc(Cl)c1`, the inhibition turned out to be 4.4%.
Take `CC(C)Nc1cc(C(=O)N[C@@H](Cc2ccccc2)[C@H](O)CNC2CCCCC2)cc(N2CCCCS2(=O)=O)c1`: the inhibition worked out at 0.23%.
Turning to `COc1cc2nccc(Nc3cccc(Oc4ccccc4)c3)c2cc1OC`, the inhibition stood at 12.8%.
With `O=C(Nc1ccccc1Oc1ccccc1)NC1CCN(c2ccnc3cc(Cl)ccc23)C1` (stereo not given), the inhibition was determined as 3.65%.
For the compound `Cc1nc2c(c(C)nn2C(C)(C)C)c(C)c1CCC(=O)Nc1ccc(CN2CCCC2)cc1`, the inhibition was 9.93%.

Another test deals with Hexose transporter 1 (Plasmodium falciparum) (UniProt O97467). Briefly: ST_JUDE_LEISH: Cytotoxicity at 2uM final concentration against transgenic Leishmania Mexicana promastigotes LmPfHT that are glucose transport deficient and complemented with the Plasmodium falciparum hexose transporter. Activity is measured by DNA content using SYBR green in vitro. The format is functional.
`CC1(C)[C@H]2CC[C@@H](CNc3nc(NCCc4c[nH]cn4)nc(NCc4cc(F)ccc4F)n3)[C@@H]1C2`: the inhibition was found to be 0.62%.
Regarding `CC(C)N1CCC(N(Cc2ccc(-c3ccc(C(F)(F)F)cc3)cc2)C(=O)Cn2c(CCc3cccc(F)c3F)cc(=O)c3ccccc32)CC1`, the inhibition came to 1.55%.
Turning to `CC(=O)Nc1ccc(CN2CCC(NC(=O)c3ccc(-c4cccc(Cl)c4)s3)CC2)cc1`, the inhibition was -0.15%.
In the case of `COc1ccc(Oc2ccc(Nc3ccnc4ccc(C(F)(F)F)cc34)cc2)cc1OC`, the inhibition was 6.26%.
`COCCCN=C(S)NN=C(C)c1ccccn1`: the inhibition was -0.03%.
Regarding `COc1ccc(CNC(=O)NC2CCN(c3ccnc(Nc4cc(OC)c(OC)c(OC)c4)n3)C2)cc1` (stereo not given), the inhibition stood at 5.45%.
For `Cc1cc(-c2ccc3c(c2)CCN(CCCOc2ccc4c(c2)CCN4C(=O)/C=C/c2ccccc2Cl)CC3)no1`, the inhibition was determined as 12%.
On to `CN(C)c1ccc(CN2CCC(NC(=O)c3ccc(-c4cccc(Cl)c4)s3)CC2)cc1`, for which the inhibition is -1%.
`O=C(Cn1c(=O)cnc2ccccc21)Nc1cccc(C(=O)Nc2cccc(C(F)(F)F)c2)c1`: the inhibition is 3.37%.
Take `O=C(CCCC(=O)Nc1ccc(C2=NCCN2)cc1)Nc1ccc(C2=NCCN2)cc1`: the inhibition stood at 0.54%.
Still for that read-out and setting: the same measure for `COCCn1c(-c2nc(-c3ccc(F)cc3)cnc2N)nc2ccccc21`: -2.08%.
Same read-out and setting: under `Cc1ccc2c(c1)NCC21CCN(C[C@@H](O)C2CCN(c3cc(C#N)ccn3)CC2)CC1C` (stereo not given in full) stands 0%; under `Cc1ccoc1C(=O)Nc1cccc(-c2cccc(-c3nc4cc(C(F)(F)F)ccc4[nH]3)c2)c1`, 1.86%; under `O=C(Nc1ccc2c(c1)CCN2C1CCN(Cc2cccc(F)c2F)C1)c1ccco1` (stereo not given), 1.62%.
Take `Cc1ccccc1CCNC(=O)c1cnc(N2CCN(c3ccncc3)CC2)c(Cl)c1`: the inhibition amounted to 81.9%.
Take `c1ccc(CN2CCCN(c3ccc4c(c3)CCN(Cc3ccc(-c5ncc[nH]5)cc3)CC4)CC2)cc1`: the inhibition turned out to be 3.96%.
For `Cc1cc(N/N=C/c2cccc([N+](=O)[O-])c2)c2ccccc2n1`, the inhibition stood at 1.27%.
For the compound `Cc1cc(OCCCN2CCC(NS(=O)(=O)c3cccc(Br)c3)C2)c2ccccc2n1` (stereo not given), the inhibition came to 1.51%.
Regarding `Cc1noc(C)c1-c1cccc(CNCc2cccc(-c3cccc(-c4nc5ccccc5[nH]4)c3)c2)c1`, the inhibition turned out to be 1.29%.
Take `COc1ccc2c(c1)CCCC2NCCCCNC(=O)c1ccc(NC(=O)c2ccc(Cl)cc2)cc1` (stereo not given): the inhibition was 0.37%.
Turning to `CN(Cc1cccc(C#N)c1)C1CCN(c2cc(NC(=O)c3ccc(F)cc3)ccn2)CC1`, the inhibition was 2.12%.
As for `CC(=O)c1cccc2[nH]c(C(=O)NC3CCC(CCN4CCc5ccc(C#N)cc5C4)CC3)cc12` (stereo not given), the inhibition was 4.09%.
On to `Cc1noc(C)c1-c1ccc2c(Nc3ccc(Cl)cc3)c(C(N)=O)cnc2c1`, for which the inhibition amounted to 29.3%.
In the case of `COc1ccc2nccc(N(C)CC3(O)CCN(CC(O)c4ccc5c(c4)NC(=O)CS5)CC3)c2n1` (stereo not given), the inhibition is -0.78%.
With `FC(F)(F)c1cccc(Nc2nc(-c3ccccc3)nc3ncccc23)c1`, the inhibition was 2.83%.
For the compound `CCN(CC)Cc1cccc(-c2cc3c(-c4ccc(C(=O)O)c(C(C)C)c4)ccnc3[nH]2)c1OC`, the inhibition was determined as 8.43%.
Still for that read-out and setting: the same measure for `Fc1ccc(Nc2nnc(CNC3CCN(Cc4ccc(Cl)c(Cl)c4)CC3)[nH]2)cc1`: 0.21%; for `CCOc1ccc(C2CCN(CCN3CCC(NC(=O)c4ccc(-c5ccc(C(F)(F)F)cc5)cc4)CC3)CC2)c(OCC2CC2)c1`: 3%; for `Cc1ccc(N2CCN(C(=O)c3cccc(-c4cncc5nc(-c6ccco6)n(C)c45)c3)CC2)nc1`: 5.42%.
Consider `CCOc1ccc(-n2nc3c(Cl)nnc(-c4ccccc4)c3c2-c2ccccc2)cc1`, for which the inhibition is 6.02%.
On to `CSCCCN1CCC(O)(c2ccc3oc(C(=O)Nc4ccc5sc(C)nc5c4)cc3c2)CC1`, for which the inhibition stood at 24.5%.
Regarding `Cc1ccccc1OCC(O)CNC1CCC(NCC(O)COc2ccccc2C)CC1` (stereo not given), the inhibition is 10.5%.
On the same count and under the same terms, under `C/C=C/C=C/C1=NCCc2cc(OCCC)ccc21` stands 74.1%; under `CC[C@H](C)CNC(=O)c1cccc(-c2cccc(CN3CCC(N4CCCC4)CC3)c2)n1`, -0.05%.
Take `CC1CN(Cc2ccc(-c3ccc(-c4nc5ccccc5[nH]4)cc3)cc2)CC(C)O1` (stereo not given): the inhibition is 6.82%.
`CC1(C)NC(N)=NC(=N)N1OCCCOc1cc(Cl)cc(Cl)c1`: the inhibition was 7.49%.
Same read-out and setting: under `CC(C)Nc1cc(C(=O)N[C@@H](Cc2ccccc2)[C@H](O)CNC2CCCCC2)cc(N2CCCCS2(=O)=O)c1` stands 3.37%.
Regarding `COc1cc2nccc(Nc3cccc(Oc4ccccc4)c3)c2cc1OC`, the inhibition worked out at 14.4%.
For the compound `O=C(Nc1ccccc1Oc1ccccc1)NC1CCN(c2ccnc3cc(Cl)ccc23)C1` (stereo not given), the inhibition was found to be 4.63%.
Same read-out and setting: the same measure for `Cc1nc2c(c(C)nn2C(C)(C)C)c(C)c1CCC(=O)Nc1ccc(CN2CCCC2)cc1`: 6.16%.
